PubChem BioAssay AID1159580 (chemical genetic matrix, 2015)
Out of some 5,500 compounds screened, about 2,000 (36%) were called active. Not shown: some 18% with an inconclusive outcome. Rule as the data show it: active = normalized growth mostly below about 0.91 (no sharp cut-off); inconclusive = no clear call, values can overlap the other calls; inactive = mostly above about 0.92. Some of the results follow.

Assay: chemical genetic growth profiling, strain panel (AID 1159580);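 also: tested at 20 µM; growth read once vehicle control cultures reached saturation at 30 °C; 1 = growth at the plate median or of vehicle wells; lower values mean less growth of the strain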
Conditions: S. cerevisiae deletion strains, growth OD
[1] = locus YAL013W, strain DEP1, stronger effect = lower value
[2] = locus YBR229C, strain ROT2, stronger effect = lower value
[3] = locus YDL101C, strain DUN1, stronger effect = lower value
[4] = locus YDR150W, strain NUM1, stronger effect = lower value
[5] = locus YEL061C, strain CIN8, stronger effect = lower value
[6] = locus YGR078C, strain PAC10, stronger effect = lower value
[7] = locus YGR229C, strain SMI1, stronger effect = lower value
[8] = locus YHR030C, strain SLT2, stronger effect = lower value
[9] = locus YHR087W, strain rtc3, stronger effect = lower value
[10] = locus YJR043C, strain POL32, stronger effect = lower value
[11] = locus YJR075W, strain HOC1, stronger effect = lower value
[12] = locus YLR039C, strain RIC1, stronger effect = lower value
[13] = locus YLR058C, strain SHM2 (second series), stronger effect = lower value
[14] = locus YLR085C, strain ARP6, stronger effect = lower value
[15] = locus YLR262C, strain YPT6, stronger effect = lower value
[16] = locus YML094W, strain GIM5, stronger effect = lower value
[17] = locus YMR219W, strain ESC1, stronger effect = lower value
[18] = locus YMR263W, strain SAP30, stronger effect = lower value
[19] = locus YNL153C, strain GIM3, stronger effect = lower value
[20] = locus YNL298W, strain CLA4 (second series), stronger effect = lower value
[21] = locus YNL322C, strain KRE1, stronger effect = lower value
[22] = locus YNR030W, strain Alg12, stronger effect = lower value
[23] = locus YPL055C, strain LGE1, stronger effect = lower value
[24] = locus YPL241C, strain CIN2, stronger effect = lower value
[25] = locus YPR135W, strain CTF4, stronger effect = lower value

Measured: normalized growth

COC(=O)CSCCc1nc(-c2ccc([N+](=O)[O-])cc2)cs1
inactive: [1] 1 | [2] 0.972 | locus YCL061C, strain MRC1, stronger effect = lower value 0.97 | [3] 0.967 | locus YDL134C, strain PPH21, stronger effect = lower value 0.976 | [4] 0.991 | [5] 0.986 | [6] 0.978 | [7] 0.965 | [9] 0.987 | [10] 0.971 | [11] 0.946 | [12] 0.919 | [13] 0.964 | [15] 0.915 | [16] 0.994 | [17] 0.975 | [18] 0.968 | [19] 1.01 | [20] 0.927 | [21] 0.965 | [22] 0.969 | [23] 0.971 | [24] 0.911 | [25] 0.894
active: [8] 0.683 | [14] 0.717

O=[N+]([O-])c1ccc(-c2nn[nH]n2)cc1
inactive: [1] 0.992 | [2] 0.987 | [3] 0.988 | [4] 1.01 | [5] 1.01 | [6] 0.989 | [7] 0.987 | [8] 0.955 | [9] 0.993 | [10] 1.01 | [11] 0.992 | locus YKL190W, strain CNB1, stronger effect = lower value 0.975 | [12] 0.968 | [13] 0.984 | [14] 1.04 | [15] 0.871 | [16] 1.04 | [17] 0.994 | [18] 1.01 | locus YMR307W, strain GAS1, stronger effect = lower value 1.11 | locus YNL128W, strain TEP1, stronger effect = lower value 0.971 | [19] 0.995 | [20] 0.965 | [21] 0.99 | [22] 0.98 | [23] 0.993 | [24] 0.999 | [25] 0.967
